In PubChem BioAssay (Tox21):
Inconclusive results are not listed. Calls of active or inactive are those of the source. Unless noted, the call rests on the fitted dose curve; in most records, active means well fitted curve in the direction sought with a large enough effect in the repeat runs; inconclusive means weak or mixed curves; inactive means no such curve, though single readings can be large; an effect the other way counts as inactive or inconclusive.

Experiments:
[1] = qHTS assay to identify small molecule antagonists of the estrogen receptor alpha (ER-alpha) signaling pathway using the BG1 cell line in the presence of 0.1 nM 17-beta-estradiol - cell viability counter screen (AID 1259241); further: nearly all actives have a fitted effect of over 40% in size
Procedure, shortened: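 Estradiol-stimulated (0.1 nM) VM7Luc4E2 cells exposed to compounds 22 hr; viability measured by fluorescence of cleaved CellTiter-Fluor substrate after 30 min.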

[2] = qHTS assay to identify small molecule antagonists of the androgen receptor (AR) signaling pathway using the MDA cell line in the presence of 0.5 nM R1881 - cell viability counter screen (AID 1259242); further: nearly all actives have a fitted effect of over 45% in size
Procedure, shortened: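 Live-cell protease activity was measured by CellTiter-Fluor fluorescence after 30 min. Before that, MDA-kb2 MMTV-luciferase cells had 16 hr at 37C without CO2, exposed to test compounds and 0.5 nM R1881 final.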

[3] = target: Estrogen receptor (Homo sapiens) (UniProt P03372); test: qHTS assay to identify small molecule antagonists of the estrogen receptor alpha (ER-alpha) signaling pathway using the BG1 cell line in the presence of 0.1 nM 17-beta-estradiol (AID 1259244); further: nearly all actives have a fitted effect of over 50% in size; further: potency means the concentration at half of the fitted maximal effect
Procedure, shortened: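 Luciferase luminescence (ONE-Glo, 30 min at room temperature) was read after 22 hr at 37C exposure to compounds plus 17beta-estradiol at 0.1 nM final. Cells were VM7Luc4E2 with endogenous ER-alpha and an ERE-driven luciferase, pre-cultured 5 days in hormone-depleted medium.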

[4] = qHTS assay to identify small molecule HDAC inhibitors (AID 1259364); further: nearly all actives have a fitted effect of over 45% in size; further: potency means the concentration at half of the fitted maximal effect; on activity change, negative = inhibition: top concentration of the series differs between compounds
Procedure, shortened: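 Luminescence read after 30 min room-temperature HDAC-Glo incubation measures cellular class I/II HDAC activity. Compounds were applied for 2 hr at 37 C to HCT-116 wild-type cells seeded the day before.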

[5] = qHTS assay to identify small molecule HDAC inhibitors - cell viability counter screen (AID 1259365); further: series mostly up to about 92 µM; nearly all actives have a fitted effect of over 50% in size
Procedure, shortened: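 After overnight seeding at 1,500 cells per well, wild-type HCT-116 cultures took up compounds in DMSO for 2hr at 37 C. Viable cell content came from luminescence with CellTiter-Glo.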

[6] = qHTS assay to identify small molecule antagonists of the sonic hedgehog signaling (Shh) pathway - cell viability counter screen (AID 1259367); further: nearly all actives have a fitted effect of over 55% in size
Procedure, shortened: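 CellTiter-Fluor signal in conditioned medium-stimulated 3T3 Gli1-Luc cells, 23 hr compound exposure, 37C.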

[7] = qHTS assay to identify small molecule agonists of the sonic hedgehog signaling (Shh) pathway (AID 1259368; calls by dose curve;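 further: NIH/3T3-derived 3T3Gli1-Luc cells carrying a stable Gli1-driven firefly luciferase reporter; series mostly up to about 92 µM; nearly all actives have a fitted effect of over 15% in size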)
Procedure, shortened: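 Luminescence was read after 30 min at room temperature with luciferase reagent. Before that, 3T3Gli1-Luc cells (NIH/3T3 clone, stable Gli1-Luc reporter; 2,000/well) were exposed to compounds for 24 hr at 37C, 5% CO2, compounds being added 4 hr post-plating.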

[8] = qHTS assay to identify small molecule agonists of the sonic hedgehog signaling (Shh) pathway - cell viability counter screen (AID 1259366); further: nearly all actives have a fitted effect of over 50% in size
Procedure, shortened: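 Same-well cytotoxicity read. Gli1-Luc reporter 3T3 cells; compounds 24hr, 37C/5% CO2; CellTiter-Fluor fluorescence.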

[9] = qHTS assay to identify small molecule phospholipidosis (PLD) inducers (AID 1259344; active means well fitted curve in the direction sought with a large enough effect; an effect the other way counts as inactive or inconclusive)
Procedure, shortened: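 Accumulated phospholipid, stained red by LipidTOX during 24 h compound treatment of HepG2 cells at 37 C, is quantified from images as pit number and intensity, normalised per cell using Hoechst-stained nuclei.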
On the % scale 0 is the no-effect control and ±100 the full control effect.

Estrogen receptor (Homo sapiens), sequence (P03372 whole entry, looked up): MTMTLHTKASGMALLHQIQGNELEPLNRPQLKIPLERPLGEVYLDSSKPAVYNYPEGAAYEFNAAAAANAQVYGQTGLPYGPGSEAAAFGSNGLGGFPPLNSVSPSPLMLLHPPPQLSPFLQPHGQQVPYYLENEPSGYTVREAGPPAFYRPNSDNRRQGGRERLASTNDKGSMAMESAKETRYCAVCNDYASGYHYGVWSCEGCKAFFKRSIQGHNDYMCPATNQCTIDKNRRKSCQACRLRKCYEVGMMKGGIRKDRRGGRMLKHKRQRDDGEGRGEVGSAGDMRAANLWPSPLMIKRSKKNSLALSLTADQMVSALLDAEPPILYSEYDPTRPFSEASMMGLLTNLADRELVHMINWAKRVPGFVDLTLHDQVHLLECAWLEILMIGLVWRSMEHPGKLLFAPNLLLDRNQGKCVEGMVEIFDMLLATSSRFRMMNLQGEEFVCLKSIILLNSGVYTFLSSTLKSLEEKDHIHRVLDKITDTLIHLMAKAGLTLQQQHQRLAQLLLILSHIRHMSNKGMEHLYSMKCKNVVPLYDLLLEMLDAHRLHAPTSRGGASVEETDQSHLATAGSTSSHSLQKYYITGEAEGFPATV

O=C(Nc1ccccc1)Nc1ccccc1
active: Potency [4] 1.54 µM
inactive: Potency [1] | Potency [2] | Potency [3] | Potency [5] | Potency [6] | Potency [7]

CCC(C)(C)C1CCC(O)CC1 (stereo not given)
inactive: Potency [1] | Potency [2] | Potency [3] | Potency [4] | Potency [5] | Potency [8] | Potency [6] | Potency [7]

NC(=O)Nc1ccc(Cl)cc1
inactive: Potency [1] | Potency [2] | Potency [3] | Potency [4] | Potency [5] | Potency [6] | Potency [7]

CCCCN(CCCC)CCCOC(=O)c1ccc(N)cc1
inactive: Potency [1] | Potency [2] | outcome [9] | Potency [4] | Potency [5] | Potency [8] | Potency [6]

CC(CCO)CCc1ccccc1 (stereo not given)
inactive: Potency [1] | Potency [2] | Potency [3] | Potency [4] | Potency [5] | Potency [6]

Oc1cc(O)c(Cl)cc1Cl
inactive: Potency [1] | Potency [2] | Potency [3] | Potency [4] | Potency [5] | Potency [8] | Potency [6] | Potency [7]

Nc1ccc(S(=O)(=O)O)cc1
inactive: Potency [1] | Potency [2] | Potency [3] | Potency [4] | Potency [6] | Potency [7]

CCCCCCCCCCCC[N+](C)(C)CC(=O)[O-]
inactive: Potency [1] | Potency [2] | Potency [3] | Potency [4] | Potency [5] | Potency [8] | Potency [6] | Potency [7]

CSc1ccc(Oc2ccc(S(N)(=O)=O)cc2CN(C)C)cc1C
active: Potency [3] 68.6 µM
inactive: Potency [1] | Potency [2] | Potency [4] | Potency [5] | Potency [6] | Potency [7]

N#C/C(=C1/SC[C@@H](c2ccc(Cl)cc2Cl)S1)n1ccnc1
inactive: Potency [1] | Potency [2] | outcome [9] | Potency [4] | Potency [5] | Potency [8] | Potency [6]

C=CC(C)(O)CCCC(C)CCCC(C)CCCC(C)C (stereo not given)
inactive: Potency [1] | Potency [2] | Potency [3] | Potency [4] | Potency [5] | Potency [8] | Potency [6] | Potency [7]

Cc1ccnc2ccccc12
inactive: Potency [1] | Potency [2] | Potency [3] | Potency [4] | Potency [5] | Potency [8] | Potency [7]

CCCCCCCCCCCC[N+](C)(C)CCCS(=O)(=O)[O-]
inactive: Potency [1] | Potency [2] | Potency [3] | Potency [4] | Potency [5] | Potency [8] | Potency [6] | Potency [7]

CC1=C(C=O)C(C)(C)CCC1
inactive: Potency [1] | Potency [2] | Potency [3] | Potency [4] | Potency [5] | Potency [8] | Potency [6] | Potency [7]

Cc1nc2ccccc2s1
inactive: Potency [1] | Potency [2] | Potency [3] | Potency [4] | Potency [5] | Potency [6]

CCn1nc(C)c2c1C(=O)NCC(c1ccc(O)cc1)=N2
inactive: Potency [1] | Potency [2] | Potency [3] | Potency [4] | Potency [8] | Potency [6] | Potency [7]

CCCOCCOCCO
inactive: Potency [1] | Potency [2] | Potency [3] | Potency [4] | Potency [8] | Potency [6] | Potency [7]

c1cc[c]([Bi]([c]2ccccc2)[c]2ccccc2)cc1
inactive: Potency [1] | Potency [2] | Potency [3] | Potency [4] | Potency [5] | Potency [7]

CCCCN(CCCC)C(=S)SSC(=S)N(CCCC)CCCC
inactive: Potency [1] | Potency [2] | Potency [3] | Potency [4] | Potency [5] | Potency [6] | Potency [7]

CCCCOC(=O)CCS
active: Potency [3] 27.3 µM
inactive: Potency [1] | Potency [2] | Potency [4] | Potency [8] | Potency [6] | Potency [7]

CCC(=O)OC/C=C/c1ccccc1
inactive: Potency [1] | Potency [2] | Potency [3] | Potency [4] | Potency [5] | Potency [8] | Potency [6] | Potency [7]

CO[Si](C)(OC)OC
inactive: Potency [1] | Potency [2] | Potency [3] | Potency [4] | Potency [5] | Potency [8] | Potency [6] | Potency [7]

O=C(CCCN1CCC(O)(c2ccc(Br)cc2)CC1)c1ccc(F)cc1
inactive: Potency [1] | Potency [2] | Potency [3] | Potency [4] | Potency [8] | Potency [6] | Potency [7]

Brc1cc(-c2ccc(Br)c(Br)c2Br)cc(Br)c1Br
inactive: Potency [1] | Potency [2] | Potency [3] | Potency [4] | Potency [8] | Potency [6] | Potency [7]

CCCCCCCCCCCCCCCCBr
inactive: activity change, negative = cytotoxicity [1] 1.42% [at 19 µM] | viability change, negative = cytotoxic [2] 2.08% [at 19 µM] | activity change, negative = inhibition [3] 3% [at 19 µM] | activity change, negative = inhibition [4] 4.52% [at 19 µM] | activity change, negative = cytotoxicity [5] 1.54% [at 19 µM] | viability change, negative = cytotoxic [8] -1.13% [at 19 µM] | viability change, negative = cytotoxic [6] -2.38% [at 19 µM] | activity change [7] -0.182% [at 18.9 µM, stronger effect = higher value]

CC(=O)Nc1ccccc1C
inactive: Potency [1] | Potency [2] | Potency [3] | Potency [4] | Potency [8] | Potency [6] | Potency [7]

CC(=O)N(c1onc(C)c1C)S(=O)(=O)c1ccc(N)cc1
inactive: Potency [1] | Potency [2] | Potency [3] | Potency [4] | Potency [5] | Potency [8] | Potency [6] | Potency [7]
